Measurements as given in ChEMBL document CHEMBL4513216, “Probing the Open Global Health Chemical Diversity Library for Multistage-Active Starting Points for Next-Generation Antimalarials” (ACS Infect Dis, 2020).
The campaign covered roughly 69,000 compounds. About 8,600 (12%) showed an effect of 50% or more. What follows is part of a selection rich in strong results, with near analogues and random picks from the rest.

What follows are compounds tested on Plasmodium berghei (assay: Screen against P. berghei liver stage (PbLuc), transformed with Luciferase, at 10uM). Conditions: tested at 10 uM.
Assay type: functional, HepG2
In the case of Cc1cc(C)n(CC2CCCN2C(=O)c2ccc3[nH]c(=O)[nH]c3c2)n1 (configuration not stated), the INHIBITION is reported as 16.3%. Compound COc1cc(S(=O)(=O)N2CCc3ccccc32)cc(C(=O)O)c1OC has an INHIBITION of 48.2%. Compound Cc1noc(C)c1-c1n[nH]c2c1CN(S(=O)(=O)c1cccnc1)CC2 has an INHIBITION of 23.3%. In the case of CC(C)(C)S(=O)(=O)c1ccc(N2CCC(n3cccn3)CC2)cn1, the INHIBITION is reported as -8.66%. CCn1cc2c(n1)C(COC)CN(c1ccc(C)nn1)C2 (configuration not stated) gave an INHIBITION of 36.2%. For CN1C[C@H]2CC[C@@H](C1)N(Cc1ccccc1OCCN1CCOCC1)C2, the INHIBITION was -154%. With Cc1cc2nc(C3CCCCC3)c(-c3ccnc(NCCO)n3)cn2n1 the INHIBITION was 20.4%. With CCCS(=O)(=O)NCc1cccnc1OCc1ccccc1 the INHIBITION was 50.4%. Work on c1cnc(N2CCO[C@H]3CN(Cc4c[nH]cn4)C[C@H]32)cn1 yielded an INHIBITION of 37.8%. CC(C)c1nn(C)c(N2CCOCC2)c1CNC(C)c1ccco1 (configuration not stated) gave an INHIBITION of 4.52%. O=C(CCc1ccccc1)C1CCCN(C(=O)c2cncc(Cl)c2)C1 (configuration not stated) was tested, and the INHIBITION was 42.5%. Compound CCOc1ncnc2c1CCN(C(=O)CN(C)C)CC2 has an INHIBITION of 42.3%. CCN(C(=O)c1nc2c(s1)CCCN2C(C)=O)C(C)C was tested, and the INHIBITION was 5.68%. Compound O=C1COc2cc(C(=O)NS(=O)(=O)c3ccc(F)cc3F)ccc2N1 has an INHIBITION of 33.3%. Cc1ocnc1C(=O)N1CC[C@@H](O)[C@@H](O)[C@H](N2CCC(F)(F)CC2)C1 was tested, and the INHIBITION was 59%. CC(=O)Nc1ccc2c(c1)C1(CCOCC1)C(=O)N2c1ccsc1 gave an INHIBITION of 58.7%. With COCc1cnc2n1CCN(C(=O)c1ocnc1C)C2C (configuration not stated) the INHIBITION was 20.5%. With Cc1cc(C[C@@H]2CCC[C@H]2NCc2ccccc2F)on1 the INHIBITION was 75.3%. With COc1cccc2c1OCC(CNc1ccc(C)nn1)C2 (configuration not stated) the INHIBITION was 42.7%. For COCCNC(=O)[C@@]12CCO[C@@H]1CCN(Cc1ccc(OC)cc1)C2, the INHIBITION was 39.2%. With COc1ccc([C@@H]2CN(C(=O)c3cscn3)C[C@H]2C(=O)O)cc1 the INHIBITION was -9.32%. In the case of COc1ccccc1OC1(C(=O)O)CCN(c2ncccc2F)CC1, the INHIBITION is reported as 30.8%. CCC(CN1CCCC1)n1cncc1-c1cnn(Cc2ccccc2)c1 (configuration not stated) was tested, and the INHIBITION was 3.5%. CCc1cnc(CN2CCC(N(C)Cc3noc(C)n3)C2)o1 (configuration not stated) gave an INHIBITION of 13.6%. Work on CCc1nccn1CCC(=O)N1CCCC1c1cncc(NC)n1 (configuration not stated) yielded an INHIBITION of 2.365%. Compound Cc1nc(NCc2nonc2C)cc(C(C)Cn2nc(C)c(C)c2C)n1 (configuration not stated) has an INHIBITION of 43.8%. Compound Cc1nn(-c2ccccc2)cc1C(=O)N1CCCC(n2ccnc2)C1 (configuration not stated) has an INHIBITION of -3.2%. Cc1nc(CCNC(C)c2ccc3c(c2)OCCCO3)cs1 (configuration not stated) showed an INHIBITION of 10%. Work on CNc1nc(C)c(C(=O)N2CCCCC2CCc2ccccc2)s1 (configuration not stated) yielded an INHIBITION of -14.7%. With CC1=Nc2c(c(=O)[nH]n2C2CCOCC2)C(c2cccc(Br)c2)S1 (configuration not stated) the INHIBITION was 3.95%. Compound COc1cc(C(=O)NS(=O)(=O)c2ccc(C#N)cc2)ccc1C has an INHIBITION of 15.5%. CC(=O)N(Cc1ncc(C(C)C)o1)C1CCN(Cc2cc(C)on2)C1 (configuration not stated) showed an INHIBITION of 2.7%. Work on Cc1nnc2n1CCN(Cc1ncc(-c3ccccc3)o1)C2 yielded an INHIBITION of -25.4%. Cc1ncncc1C(=O)N1C[C@@H]2CC[C@H]1CN(C(=O)c1ccncc1)C2 was tested, and the INHIBITION was -19.2%. With CCN(CC)C(=O)CSc1ncc[nH]1 the INHIBITION was 44.2%. Compound Cc1noc(C2CCCN(C(=O)c3cccc(Cl)c3)C2)n1 (configuration not stated) has an INHIBITION of 39.5%. For CCc1nc(C)c(CNC(=O)CCCN2CCCCC2)s1, the INHIBITION was 9.87%. With Cc1nc(C)n(CC2CCCCN2Cc2ncc(C(C)(C)C)o2)n1 (configuration not stated) the INHIBITION was 31%. Compound O=C1CCC(C(=O)NCc2nncn2-c2ccccc2)CN1 (configuration not stated) has an INHIBITION of 51%. COC(=O)COc1c(F)cc(Br)cc1C(C)=O was tested, and the INHIBITION was 8.24%. For CCSc1ncc(CN2CCN(c3ncc(C)c(N)n3)CC2)cn1, the INHIBITION was -37.7%. Fc1cccc(OC2CCN(CCn3cc4ccccc4n3)CC2)c1 was tested, and the INHIBITION was 75.2%. Cc1ccc(CNC(=O)CN(CCC(N)=O)c2ccc(F)cc2)cc1 gave an INHIBITION of 16%. Cn1nnc2c1C(COCc1ccccn1)CN(Cc1ccoc1)C2 (configuration not stated) showed an INHIBITION of 49.2%. Work on CN(C)CCN(C)C1CCN(C(C(=O)O)c2ccc(F)c(Cl)c2)CC1 (configuration not stated) yielded an INHIBITION of 34.9%. Cc1ccoc1C(=O)N1CCO[C@H]2[C@H](OCCN(C)C)CC[C@@H]21 showed an INHIBITION of 22.4%. With COc1ccccc1CCNC(=O)NCC(=O)Nc1cccnc1 the INHIBITION was -21.8%. CCc1nc(CN2CCCC(Cn3nc(C)nc3C)C2)no1 (configuration not stated) gave an INHIBITION of 33.3%. Compound Cc1cc(C2CCCN(S(=O)(=O)c3cn(C)cn3)C2)ccn1 (configuration not stated) has an INHIBITION of 12.8%. COc1nonc1NCn1nc(C)cc1C showed an INHIBITION of 39.7%. Work on CCc1cc(NCCCNS(C)(=O)=O)nc(-c2ccncc2)n1 yielded an INHIBITION of 15.2%. In the case of Cc1ccc(C(=O)N2CCSCC2)cc1N1CCNC1=O, the INHIBITION is reported as 48.5%. Compound Cc1nc(C)n(C2CCCN(C(=O)c3cncnc3C)C2)n1 (configuration not stated) has an INHIBITION of 1.563%. With O=C1N(Cc2cccc(F)c2F)CCCC1(O)CNC1CCCC1 (configuration not stated) the INHIBITION was 11.5%. CC(NCc1cc2cc(F)ccc2o1)c1nnc2n1CCCC2 (configuration not stated) gave an INHIBITION of 35%. CN(C)CCN1CCN(Cc2cccs2)Cc2cccnc21 showed an INHIBITION of 7.53%. CC(C)c1ccc(OCCC(=O)N2CCC(C(=O)N(C)C)CC2)cc1 gave an INHIBITION of -37.55%. In the case of CCc1nnsc1C(=O)N1CCCN(Cc2ccc(F)cc2)CC1, the INHIBITION is reported as -0.219%. With CCC(CO)N(Cc1ccccn1)Cc1c[nH]nc1-c1ccc(F)cc1 (configuration not stated) the INHIBITION was 78.9%. COCCN1CCC2(CC1)CC(NC(=O)CC1CC1)c1ccccc1O2 (configuration not stated) showed an INHIBITION of 56.8%. Work on CC(NC(=O)NCCn1ccnc1)c1ccc2c(c1)OCCCO2 (configuration not stated) yielded an INHIBITION of -9.37%. For Cc1ccc(C(N)c2cccs2)cc1 (configuration not stated), the INHIBITION was 61.5%. For CCn1cc(NC(=O)c2cccc(OCC(F)(F)F)n2)cn1, the INHIBITION was 51.5%. CN(C)S(=O)(=O)N1CCCC(c2ccncn2)C1 (configuration not stated) showed an INHIBITION of 25.6%. Cc1cc(C)c(C(=O)N[C@H](C(N)=O)c2ccccc2)c(=O)[nH]1 showed an INHIBITION of -31.4%. In the case of Cc1cc(CN2CCCC(Cn3cncn3)C2)no1 (configuration not stated), the INHIBITION is reported as 3.73%. Compound CC(C)(C)c1nnc(CN2CCN(C(=O)N3CCCCC3)CC2)o1 has an INHIBITION of 29.5%. Compound COc1cc(N2CC[C@@H]3O[C@@H](c4ccncn4)C[C@H]3C2)ncn1 has an INHIBITION of 73.2%. Work on NC(=O)c1cnc(NC2CC2)nc1CCNC(=O)CC1CCCC1 yielded an INHIBITION of 31.3%. With CCN(CC)S(=O)(=O)N1CCc2nc(C3CCNCC3)ncc2C1 the INHIBITION was 32.3%. CSCC[C@H](NC(=O)N1CCC(Cc2ccccc2)CC1)C(=O)O showed an INHIBITION of 20%. For CC(CCNC(=O)NCCc1ccncc1)c1ccccc1 (configuration not stated), the INHIBITION was 55.9%. CC(NC(=O)NCCNc1ncccn1)c1cccs1 (configuration not stated) showed an INHIBITION of 56.6%. Work on CCOc1cc(CNCc2ncc[nH]2)c(Cl)cc1OC(C)C yielded an INHIBITION of 33.1%. In the case of c1cnc(NCc2ncn3c2CN(Cc2cccnc2)CCC3)nc1, the INHIBITION is reported as 36.1%. CCC(CO)NCc1ccc(-c2ccccc2F)o1 (configuration not stated) gave an INHIBITION of 73.5%. COc1ccccc1-c1nc(C(=O)N2CCOCC2)n2ccncc12 gave an INHIBITION of 32.5%. COc1ccc(CN2CCC3(CC2)CCN(CC2CC2)C3=O)cc1 showed an INHIBITION of 52.4%. CC(O)CN1CCN(CCOCC(F)(F)F)CC1 (configuration not stated) showed an INHIBITION of -21.2%. Cc1ccccc1C(=O)Nc1cnn(CCN2CCOCC2)c1 gave an INHIBITION of -21.3%. In the case of CNc1cc(CNC(=O)c2ccnc(OC)c2)nc(-c2ccncc2)n1, the INHIBITION is reported as 32.3%. Work on COc1cccnc1NC(=O)c1ccc(COCC(F)(F)F)cc1 yielded an INHIBITION of 62.4%. Work on N#Cc1ccc(NCc2cc3n(n2)CCCN(C(=O)C2CCC2)C3)nc1 yielded an INHIBITION of 14.6%. Compound NC(=O)C1CCCN1Cc1nccn1CC(F)(F)F (configuration not stated) has an INHIBITION of 30.9%. Cc1ccn(CCC(=O)N2CCCC(Cc3cccnc3)C2)n1 (configuration not stated) gave an INHIBITION of 41.2%. For CC(C)N(CCCNC(=O)C1CCCN(C(N)=O)C1)S(C)(=O)=O (configuration not stated), the INHIBITION was 36.5%. In the case of CN(C(=O)c1ncn2c1CN(C)S(=O)(=O)c1ccccc1-2)C1CC1, the INHIBITION is reported as -30%. O=C1CNc2ncnc(N3CCN(Cc4cccc(F)c4)CC3)c2N1 was tested, and the INHIBITION was 55.7%. For Cc1ccc(C(=O)N2CCC(Oc3ccc(C)c(C)c3)CC2)c(=O)[nH]1, the INHIBITION was 69.65%. Work on CCc1cc(CNC(=O)N(C2CC2)C(C)c2ccco2)[nH]n1 (configuration not stated) yielded an INHIBITION of 55.9%. In the case of N#Cc1cc(Br)ccc1NC1CCN(CC(N)=O)CC1, the INHIBITION is reported as 45.4%. For Cc1cc(Cl)c(C)c(S(=O)(=O)N2CCN(Cc3ccccn3)CC2)c1Cl, the INHIBITION was 18.6%. For Cc1ncc2c(n1)CN(CC(=O)NCCOc1ccccc1)CC2, the INHIBITION was -3.7%. Cc1nc(C2(O)CCCNCC2)sc1CCOc1ccc(F)cc1 (configuration not stated) was tested, and the INHIBITION was 47.2%. With COc1nc2c(cc1C(=O)NC(C)Cc1cc(C)n[nH]1)CCC2 (configuration not stated) the INHIBITION was -37.9%. CCCc1cc(CNC2CCN(c3nc(C)cc(C)n3)CC2)on1 was tested, and the INHIBITION was 35.2%. O=C(NCc1csc(Br)c1)N1CCC(O)CC1 showed an INHIBITION of -0.822%. For Cc1ccc(C(=O)NCc2ccc(N(C)C)cc2)cn1, the INHIBITION was 32%. CCOC(=O)C(C)Nc1ccc(CCN2CCOCC2)cc1 (configuration not stated) gave an INHIBITION of -30.1%. OC1(Cn2ccc3ncccc32)CCN(Cc2ccccc2F)CC1 was tested, and the INHIBITION was 70.1%. CCc1csc(CNCC(=O)Nc2ccc(Cl)c(C)c2)n1 gave an INHIBITION of 49%. CC(C)CNC(=O)NC(=O)C(C)Nc1cccc(CN2CCOC2=O)c1 (configuration not stated) showed an INHIBITION of -34.2%. In the case of Cc1nc(-c2cc(C(=O)N3CCN(C)CC3)c3ccccn23)cn1C, the INHIBITION is reported as 52.3%. In the case of O=C(NCCc1ccncc1)[C@@H]1CC[C@@H]2[C@@H](CCN2Cc2ccco2)O1, the INHIBITION is reported as 31.7%. With O=C(NCCc1ccccc1)NCC(O)c1cccc(F)c1 (configuration not stated) the INHIBITION was -27%. For N#Cc1ccccc1OCCN1CCCCC1C(=O)N1CCOCC1 (configuration not stated), the INHIBITION was 47.1%. In the case of Cn1nccc1-c1ncc2c(c1C(=O)O)CCN(Cc1cccnc1)C2, the INHIBITION is reported as 13.7%.
